Results: PubChem BioAssay (Tox21)
Where “and” joins values, the source holds several entries; their conditions need not be identical. Identical values can stand only once. Inconclusive results are not listed. Calls of active or inactive are those of the source. Calls come from the whole dose curve; as a rule, active = well fitted curve in the direction sought with a large enough effect in the repeat runs; inconclusive = weak or mixed curves; inactive = no such curve, though single readings can be large; an effect the other way counts as inactive or inconclusive.

Tests used:
[1] = qHTS RealTime-Glo MT Cell Viability Assay in HepG2 cells - 40 hour (AID 1224870); note: nearly all actives have a fitted effect of over 50% in size
Outline: (§1)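 HepG2 cells mixed with RealTime-Glo MT reagents (NanoLuc plus cell-permeant prosubstrate) were seeded at 600 cells/well, incubated 5 h at 37 C/5% CO2, then pinned with compounds in DMSO; nonlytic luminescence tracked viability during 40 h treatment.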

[2] = A CellTox Green Cytotoxicity Assay to monitor cytotoxicity in HEK293 cells - 40 hour (AID 1224871); note: nearly all actives have a fitted effect of over 45% in size
Outline: (§2)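 Fluorescence from a DNA-binding dye excluded by viable cells was measured repeatedly in the same HEK293 wells (600 cells/well) during continuous compound exposure at 37 C. Each assay gives one read point: 0, 8, 16, 24, 32 or 40 h.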

[3] = qHTS RealTime-Glo MT Cell Viability Assay in HEK293 cells - 16 hour (AID 1224872); note: top concentration of the series differs between compounds; nearly all actives have a fitted effect of over 50% in size
Outline: (§3)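 Reads taken at 0, 8, 16, 24, 32 and 40 h from the same wells. HEK293 cells (600/well) carried RealTime-Glo reagents from seeding, with compound added after a 5 h settle at 37 C.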

[4] = qHTS RealTime-Glo MT Cell Viability Assay in HepG2 cells - 8 hour (AID 1224873); note: nearly all actives have a fitted effect of over 55% in size
Outline: as §1

[5] = qHTS RealTime-Glo MT Cell Viability Assay in HEK293 cells - 40 hour (AID 1224874); details: RealTime-Glo luminescence; max response: hits give low values; note: nearly all actives have a fitted effect of over 50% in size
Outline: (§4)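 Luminescence, which tracks viable cell number through reduction of the prosubstrate to a NanoLuc substrate, was read over continuous 37 C culture. Cells (600/well) were premixed with reagent and rested 5 h before 23 nL of compound in DMSO was pinned.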

[6] = A CellTox Green Cytotoxicity Assay to monitor cytotoxicity in HEK293 cells - 24 hour (AID 1224875); note: series mostly up to about 77 µM; nearly all actives have a fitted effect of over 45% in size
Outline: as §2

[7] = A CellTox Green Cytotoxicity Assay to monitor cytotoxicity in HepG2 cells - 16 hour (AID 1224876); note: nearly all actives have a fitted effect of over 45% in size
Outline: (§5)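 Real-time cytotoxicity: fluorescence of a cell-impermeant cyanine dye binding DNA of dead HepG2 cells, measured repeatedly (0–40 h) during compound exposure at 37 C. Cells seeded 600/well with reagent, dosed after 5 h.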

[8] = qHTS RealTime-Glo MT Cell Viability Assay in HepG2 cells - 32 hour (AID 1224877); note: nearly all actives have a fitted effect of over 55% in size
Outline: (§6)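 HepG2 suspension premixed with RealTime-Glo reagents is plated at 600 cells per well and left 5 h at 37 C/5% CO2. Compounds in DMSO then go in, and bioluminescence reflecting viable cell number is recorded over 40 h.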

[9] = A CellTox Green Cytotoxicity Assay to monitor cytotoxicity in HepG2 cells - 24 hour (AID 1224878); note: nearly all actives have a fitted effect of over 45% in size
Outline: as §5

[10] = A CellTox Green Cytotoxicity Assay to monitor cytotoxicity in HepG2 cells - 40 hour (AID 1224879); note: nearly all actives have a fitted effect of over 40% in size
Outline: as §5

[11] = qHTS RealTime-Glo MT Cell Viability Assay in HEK293 cells - 0 hour (AID 1224880)
Outline: as §4

[12] = A CellTox Green Cytotoxicity Assay to monitor cytotoxicity in HEK293 cells - 32 hour (AID 1224881); note: nearly all actives have a fitted effect of over 40% in size
Outline: as §2

[13] = A CellTox Green Cytotoxicity Assay to monitor cytotoxicity in HepG2 cells - 0 hour (AID 1224882); note: nearly all actives have a fitted effect of over 35% in size
Outline: as §5

[14] = A CellTox Green Cytotoxicity Assay to monitor cytotoxicity in HepG2 cells - 32 hour (AID 1224883); note: nearly all actives have a fitted effect of over 50% in size
Outline: as §5

[15] = A CellTox Green Cytotoxicity Assay to monitor cytotoxicity in HEK293 cells - 8 hour (AID 1224884); note: nearly all actives have a fitted effect of over 35% in size
Outline: as §2

[16] = qHTS RealTime-Glo MT Cell Viability Assay in HepG2 cells - 16 hour (AID 1224885); note: nearly all actives have a fitted effect of over 50% in size
Outline: as §6

[17] = qHTS RealTime-Glo MT Cell Viability Assay in HEK293 cells - 24 hour (AID 1224886)
Outline: as §3

[18] = qHTS RealTime-Glo MT Cell Viability Assay in HEK293 cells - 8 hour (AID 1224887)
Outline: as §4

[19] = A CellTox Green Cytotoxicity Assay to monitor cytotoxicity in HEK293 cells - 16 hour (AID 1224888); note: nearly all actives have a fitted effect of over 35% in size
Outline: as §2

[20] = qHTS RealTime-Glo MT Cell Viability Assay in HepG2 cells - 0 hour (AID 1224889); note: nearly all actives have a fitted effect of over 50% in size
Outline: as §6
% is set by controls: 0 for no effect and ±100 for the full control effect.

CC(=O)OCC1=C(C(=O)O)N2C(=O)[C@@H](N)[C@H]2SC1
inactive: activity change, negative = cytotoxic [1] 3.09% [at 15.8 µM] | cytotoxicity increase [2] -4.55% [at 15.8 µM] | activity change, negative = cytotoxicity [3] 5.5% [at 15.8 µM] | viability change, negative = cytotoxic [4] 1.05% [at 15.8 µM] | max response [5] 21.8% | activity change [6] 11.8% [at 15.8 µM, hits give high values] | cytotoxicity increase [7] 0.706% [at 15.8 µM] | activity change, negative = cytotoxic [8] 0.0723% [at 15.8 µM] | cytotoxicity [9] 0.21% [at 15.8 µM] | cytotoxicity increase [10] -2.77% [at 15.8 µM] | activity change, negative = cytotoxicity [11] -1.9% [at 15.8 µM] | cytotoxicity increase [12] -3.48% [at 15.8 µM] | cytotoxicity [13] -8.52% [at 15.8 µM] | cytotoxicity increase [14] 0.0293% [at 15.8 µM] | cytotoxicity increase [15] -3.34% [at 15.8 µM] | activity change, negative = cytotoxic [16] 0.0339% [at 15.8 µM] | activity change, negative = cytotoxicity [17] 11.4% [at 15.8 µM] | activity change, negative = cytotoxicity [18] -14.1% [at 15.8 µM] | activity change [19] 2.87% [at 15.8 µM, hits give high values] | activity change, negative = cytotoxicity [20] -5.45% [at 15.8 µM]

C=CC(=O)OCCN(C)C
inactive: Potency [1] | Potency [2] | Potency [3] | outcome [4] | max response [5] 14.5% | Potency [6] | Potency [7] | Potency [8] | Potency [9] | Potency [10] | outcome [11] | Potency [12] | outcome [13] | Potency [14] | Potency [15] | Potency [16] | Potency [17] | Potency [18] | Potency [19] | outcome [20]

CS(=O)(=O)c1ccc(C(=O)C2C(=O)CCCC2=O)c(Cl)c1COCC(F)(F)F
inactive: Potency [1] | Potency [2] | Potency [3] | outcome [4] | max response [5] 2.82% | Potency [6] | Potency [7] | Potency [8] | Potency [9] | Potency [10] | outcome [11] | Potency [12] | outcome [13] | Potency [14] | Potency [15] | Potency [16] | Potency [17] | Potency [18] | Potency [19] | outcome [20]

CCN[C@@H](C)Cc1cccc(C(F)(F)F)c1
inactive: Potency [1] | Potency [2] | Potency [3] | outcome [4] | max response [5] 2.94% | Potency [6] | Potency [7] | Potency [8] | Potency [9] | Potency [10] | outcome [11] | Potency [12] | outcome [13] | Potency [14] | Potency [15] | Potency [16] | Potency [17] | Potency [18] | Potency [19] | outcome [20]

NC(=O)OCCCc1ccccc1
inactive: Potency [1] | Potency [2] | Potency [3] | outcome [4] | max response [5] 2.14% | Potency [6] | Potency [7] | Potency [8] | Potency [9] | Potency [10] | outcome [11] | Potency [12] | outcome [13] | Potency [14] | Potency [15] | Potency [16] | Potency [18] | Potency [19] | outcome [20]

CNC(=O)O/N=C(/CSC)C(C)(C)C
inactive: Potency [1] | Potency [2] | Potency [3] | outcome [4] | max response [5] -0.61% | Potency [6] | Potency [7] | Potency [8] | Potency [9] | Potency [10] | outcome [11] | Potency [12] | outcome [13] | Potency [14] | Potency [15] | Potency [16] | Potency [17] | Potency [18] | Potency [19] | outcome [20]

O=C(NC(O)C(Cl)(Cl)Cl)NC(O)C(Cl)(Cl)Cl (configuration not stated)
inactive: Potency [1] | Potency [2] | Potency [3] | outcome [4] | max response [5] 0.623% | Potency [6] | Potency [7] | Potency [8] | Potency [9] | Potency [10] | outcome [11] | Potency [12] | outcome [13] | Potency [14] | Potency [15] | Potency [16] | Potency [17] | Potency [18] | Potency [19] | outcome [20]

C=CC1(C)OC(=O)N(c2cc(Cl)cc(Cl)c2)C1=O (configuration not stated)
inactive: Potency [1] | Potency [2] | Potency [3] | outcome [4] | max response [5] -8.21% and -20% | Potency [6] | Potency [7] | Potency [8] | Potency [9] | Potency [10] | outcome [11] | Potency [12] | outcome [13] | Potency [14] | Potency [15] | Potency [16] | Potency [18] | Potency [19] | outcome [20]

Cc1ccc2c(c1)C1CN(C)CCC1N2 (configuration not stated)
inactive: activity change, negative = cytotoxic [1] 2.24% [at 15.8 µM] | cytotoxicity increase [2] -9.63% [at 15.8 µM] | activity change, negative = cytotoxicity [3] -1.2% [at 15.8 µM] | viability change, negative = cytotoxic [4] -2.24% [at 15.8 µM] | max response [5] 2.17% | activity change [6] 0.918% [at 15.8 µM, hits give high values] | cytotoxicity increase [7] 12.2% [at 15.8 µM] | activity change, negative = cytotoxic [8] -0.204% [at 15.8 µM] | cytotoxicity [9] 11.8% [at 15.8 µM] | cytotoxicity increase [10] 15.6% [at 15.8 µM] | activity change, negative = cytotoxicity [11] -0.907% [at 15.8 µM] | cytotoxicity increase [12] -4.65% [at 15.8 µM] | cytotoxicity [13] -0.534% [at 15.8 µM] | cytotoxicity increase [14] 14.3% [at 15.8 µM] | cytotoxicity increase [15] -1.28% [at 15.8 µM] | activity change, negative = cytotoxic [16] -6.11% [at 15.8 µM] | activity change, negative = cytotoxicity [17] -0.194% [at 15.8 µM] | activity change, negative = cytotoxicity [18] 1.42% [at 15.8 µM] | activity change [19] -0.0479% [at 15.8 µM, hits give high values] | activity change, negative = cytotoxicity [20] -0.0575% [at 15.8 µM]

Cc1ccc(Cl)c(O)c1
inactive: Potency [1] | Potency [2] | Potency [3] | outcome [4] | max response [5] 1.02% | Potency [6] | Potency [7] | Potency [8] | Potency [9] | Potency [10] | outcome [11] | Potency [12] | outcome [13] | Potency [14] | Potency [15] | Potency [16] | Potency [17] | Potency [18] | Potency [19] | outcome [20]

O=C(O)CBr
inactive: Potency [1] | Potency [2] | Potency [3] | outcome [4] | max response [5] -0.861% | Potency [6] | Potency [7] | Potency [8] | Potency [9] | Potency [10] | outcome [11] | Potency [12] | outcome [13] | Potency [14] | Potency [15] | Potency [16] | Potency [17] | Potency [18] | Potency [19] | outcome [20]

O=CCCl
inactive: Potency [1] | Potency [2] | Potency [3] | outcome [4] | max response [5] 6.03% | Potency [6] | Potency [7] | Potency [8] | Potency [9] | Potency [10] | outcome [11] | Potency [12] | outcome [13] | Potency [14] | Potency [15] | Potency [16] | Potency [17] | Potency [18] | Potency [19] | outcome [20]

CCC(C)C(C)(COC(N)=O)COC(N)=O (configuration not stated)
inactive: Potency [1] | Potency [2] | Potency [3] | outcome [4] | max response [5] 3.68% | Potency [6] | Potency [7] | Potency [8] | Potency [9] | Potency [10] | outcome [11] | Potency [12] | outcome [13] | Potency [14] | Potency [15] | Potency [17] | Potency [18] | Potency [19] | outcome [20]
